Sampled rows, rich in hits. Any-hit rate of the full collection: about 1%.
Sa RN4220 lethal = kills Staphylococcus aureus RN4220; 330,000 compounds, 0.33% hits; S. aureus RN4220 growth, OD600, 16 h; AID 1259311; inhibition, % (test concentration not listed); in the data active = inhibition above about 85%;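 also: plate controls were untreated cells for no effect and reference antibiotic for full effect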
PriA SSB inh = inhibitors of Klebsiella pneumoniae PriA binding to SSB C-terminal tail. AlphaScreen SSBct-PriA binding, biotinylated peptide. inhibition, % at 33 µM. 430,000 compounds, 0.6% hits. AID 1272365; in the data active = inhibition mostly above about 37%, no sharp cut-off; inactive = mostly below about 20%;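 also: plate controls were negative control peptide for no effect and reference peptide for full effect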
Mtb bLac sens = beta-lactam sensitization of Mtb H37Rv. AID 434955. inhibition, % at 25 µM. M. tuberculosis H37Rv growth with meropenem, percent inhibition. 330,000 compounds, 0.27% hits; call rule not given here;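 also: growth measured after seven days incubation then overnight dye step; 0% = bacteria only wells and 100% = bacteria with antibiotic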
Mtb hypoxia inh = inhibitors of hypoxia-regulated fluorescent reporter in Mycobacterium tuberculosis | M. tuberculosis hypoxia-regulated fluorescent reporter, fluorescence | fluorescence inhibition, % (test concentration not listed) | 300,000 compounds, 0.1% hits; in the data active = fluorescence inhibition mostly above about 23%, no sharp cut-off; inactive = mostly below about 17%
Sa ugtP lethal = compounds lethal to S. aureus RN4220 ugtP deletion mutant. OD600 growth, 16 h. 330,000 compounds, 0.54% hits. growth inhibition, % (test concentration not listed); in the data active = growth inhibition above about 68%;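 also: plate controls were untreated wells for no effect and antibiotic for full effect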
* hit, by the source's call; u = inconclusive; x = not tested or not shown; ! = repeats disagree.

SMILES	Sa RN4220 lethal	PriA SSB inh	Mtb bLac sens	Mtb hypoxia inh	Sa ugtP lethal
Cc1sc(NC(=O)c2ccco2)c(C(c2ccc(F)cc2)N2CCN(C)CC2)c1C (stereo not given)	3	30	1	7	-2
O=C(Cc1csc(NC(=O)C2CC2)n1)NCc1cccnc1	x	-11	x	x	x
O=C(CSc1ccc(-c2ccccn2)nn1)NC1CCCCC1	5	72*!	-1	13	0
O=C1CN(C(=O)COC(=O)c2c(F)cccc2Cl)c2ccccc2N1	6	5	2	30*	2
CCN(c1ccccc1)S(=O)(=O)c1ccc(C(=O)Nc2ccc(Cl)cc2)cc1	x	-9	x	x	x
COc1ccc(Nc2ccnc3ccccc23)cc1	3	-7	-2	x	0
CCC(NC(=O)Nc1nnc(C(F)(F)F)s1)(C(F)(F)F)C(F)(F)F	75	0	100	x	88*
COc1ccc(-c2nc(N3CCN(C)CC3)sc2-c2ccc(OC)cc2)cc1	-4	8	50	-3	99*
S=C(N=Nc1ccccc1)NNc1ccccc1	0	72*	4	8	-2
CCCC(=O)Nc1c(C(=O)OCC)[nH]c2ccccc12	3	39*	-5	6	9
COc1ccc(/C=C/C(=O)OCC(=O)NC2CCCC(C)C2C)c(OC)c1 (stereo not given)	1	-7	-1	24	85*
COc1ccc(CC(=O)Nc2cccc(N3CCCC3=O)c2)cc1OC	x	-3	x	x	x
COc1nn(C)cc1C(=O)N1CCC(n2c(=O)[nH]c3ccccc3c2=O)CC1	x	-26	x	x	x
COc1ccc(C)cc1NC(=O)CSc1cc(-c2ccccn2)nc(C)n1	x	42	x	x	x
COc1cc2c(cc1NC(=O)Nc1ccccc1)oc1ccccc12	31	-2	-7	9	84*
OC(CNCC1CCCO1)Cn1c2ccc(Cl)cc2c2cc(Cl)ccc21 (stereo not given)	48	16	100	14	-19
O=C(NCC(c1cccs1)N1CCc2ccccc21)c1ccccc1[N+](=O)[O-] (stereo not given)	x	46*	x	x	x
O=C(COc1ncccn1)Nc1cnc(N2CCCC2)nc1	x	-12	x	x	x
Cc1ccc(O)c(-c2cc(-c3cccc(Br)c3)n[nH]2)c1	87*	-3	96	-4	85
COc1ccc2oc(C(=O)OCC(=O)NC3CCCC3)c(C)c2c1	4	1	u	3	10
O=[N+]([O-])c1ccccc1S(=O)(=O)Nc1ccc(S(=O)(=O)Nc2nccs2)cc1	-3	1	98	66*	95*
COC1C(OC(=O)c2ccc(C)[nH]2)C(O)C(Oc2ccc3c(O)c(NC(=O)c4ccc(O)c(CC=C(C)C)c4)c(=O)oc3c2Cl)OC1(C)C (stereo not given)	94*	18	-5	x	100*
COc1ccc(C(=O)NCCc2ccc3c(c2)CCCN3C)c(OC)c1	x	62*	x	x	x
CSc1cccc2sc(NC(=O)c3nc4ccccc4s3)nc12	x	1	x	x	x
Cc1cc(NC(=O)CCOc2ccccc2)n(-c2nc3ccccc3s2)n1	x	-19	x	x	x
SMILES	Sa RN4220 lethal	PriA SSB inh	Mtb bLac sens	Mtb hypoxia inh	Sa ugtP lethal
O=C(NC(=S)Nc1cccc2cc(O)ccc12)c1ccccc1Br	-4	15	-6	7	2
CCc1ccc2[nH]c3nc(SCC(=O)NNC(=O)c4ccc(C(C)(C)C)cc4)nnc3c2c1	19	-11	3	0	85*
COc1ccc(-c2nc(CNC(=O)[C@H]3CCCN(c4ccc(=O)n(C)n4)C3)cs2)cc1	x	-10	x	x	x
COc1ccc(N2CC(C(=O)Nc3nnc(-c4ccnn4C)o3)CC2=O)cc1 (stereo not given)	x	71*	x	x	x
NC(=O)c1ccc(NC(=O)Cc2csc3nc(-c4ccccc4)cn23)cc1	x	5	x	x	x
COc1ccc(OC)c(C2CC(c3ccccc3)=NN2C(=S)Nc2ccccc2)c1 (stereo not given)	2	1	44	9	-7
Cc1cc(C)c2sc(N(CCCN(C)C)C(=O)c3ccc(S(=O)(=O)N(C)C4CCCCC4)cc3)nc2c1	-1	40*!	99	38*	-16
COc1ccc(S(=O)(=O)N2CCCCC2CCNC(=O)C(=O)Nc2ccc(F)cc2F)cc1 (stereo not given)	x	-18	x	x	x
CC1CCC(C(C)C)C(OC(=O)COC(=O)c2ccc(N)cc2)C1 (stereo not given)	5	-6	4	2	83
Cc1csc2ncc(C(=O)Nc3nc(-c4ccccn4)cs3)c(=O)n12	x	51	x	x	x
Cc1oc2c(c1C(=O)NCc1cccnc1)C(=O)c1ccccc1C2=O	91*	1	100	19	88
Cc1cccc(Cn2cnc3c(cnn3CCNC(=O)c3ccco3)c2=O)c1	x	-14	x	x	x
O=C(COc1ccccc1)N1CCN(c2ccc(-c3ccccc3)nn2)CC1	x	10	x	x	x
O=C(NC1CCSC1=O)C1CN(C(=O)COc2ccccc2F)C1 (stereo not given)	x	-11	x	x	x
O=C(Nc1nnc(-c2ccc(Cl)cc2)o1)c1nc2ccccc2s1	100*	-9	96	6	99*
CCCN1CCCc2cc(CCNC(=O)C(=O)NCc3ccc(OC)cc3)ccc21	x	49	x	x	x
